RMI-FANCM inh = RMI-FANCM interaction inhibition; Fluorescence polarization, RMI core complex with F-MM2 peptide; hits give low values; FP signal (polarization) at 33 µM; hit rate 0.58% among 70,000; in the data active = FP signal below about 40
Numbers stand for hits; i = inactive; ! = a repeat was not active. The sample as a whole holds a higher share of hits than the screen did.

SMILES | RMI-FANCM inh
COc1cccc(NC(=O)CSc2ccnc3c2c(=O)n(C)c(=O)n3C)c1 | i
COc1ccc(NC(=O)Oc2ccccc2)cc1N1CCCCC1=O | i
O=C(CSc1ccc(C(F)(F)F)cn1)c1ccc2c(c1)OCCO2 | i
COc1ccc(SCC(=O)Nc2ccc3c(c2)C(=O)N(C)C3=O)cc1 | i
CCCc1cc(=O)[nH]c2nnc(SCC(=O)c3ccc(OC)cc3)n12 | i
O=C1Oc2ccccc2C(=O)/C1=C/N1CCCCC1 | i
O=C1OC(CNS(=O)(=O)c2cccc(Cl)c2)CN1c1ccccc1 (stereo unspecified) | i
O=C(CCc1ccc(O)cc1)N/N=C\c1cc(Cl)cc(Cl)c1O | 37
COC(=O)c1ccc(NC(=O)CCCn2nc(-c3cccs3)ccc2=O)cc1 | i
Cc1cc(-c2ccccc2)nc2oc(C(=O)c3ccc(Cl)cc3)c(N)c12 | i
O=C(CN1CCN(CCN2C(=O)c3cccc4cccc(c34)C2=O)CC1)c1ccc(F)cc1 | i
O=c1c2ccccc2nc2c3ccccc3c(SCc3ccco3)nn12 | i
CCOCCCN1COc2ccc3c(=O)c(-c4ccc(Cl)cc4)coc3c2C1 | i
Cc1cc(NC(=O)CN2CC3CC(C2)c2cccc(=O)n2C3)nc2c1c(=O)oc1ccccc12 (stereo unspecified) | 31!
Cc1nc2ccc(NC(=O)c3cccs3)cc2c(=O)n1-c1ccc(F)cc1 | i
O=c1c(-c2ccccc2)coc2cc(O)cc(O)c12 | 33
COc1cccc(CSc2nc(CC(=O)NCc3ccccn3)cc(=O)[nH]2)c1 | i
COCCCN1COc2ccc3cc(-c4cc(OC)ccc4OC)c(=O)oc3c2C1 | 35
CCOC(=O)N1CCN(C(=O)COc2cccc3c2CCN(Cc2ccc(Cl)cc2)C3=O)CC1 | i
Cn1c(SCc2cc(=O)n3ccccc3n2)nc2cc(-c3ccccc3)sc2c1=O | i
COc1ccc2c(c1)c(CC(=O)OCC(=O)OCc1ccccc1)c(C)n2C(=O)c1ccc(Cl)cc1 | i
Cc1ccc(NC(=O)NCCS(=O)(=O)c2c(C)n(Cc3ccccc3)c3ccccc23)cc1C | 31
O=C(CC1NCCN(Cc2ccccc2)C1=O)N/N=C\c1cc(Cl)cc(Cl)c1O (stereo unspecified) | 35!
CCCCCCCCCCCCCCCC[N+](C)(C)C | 34
Cc1cc(=O)oc2cc(OS(=O)(=O)c3cc(C(F)(F)F)cc(C(F)(F)F)c3)c(Cl)cc12 | i
SMILES | RMI-FANCM inh
O=C(c1ccc(Br)o1)N1CCOCC1 | i
CCOC(=O)c1cccc(NC(=O)CSc2ncc(-c3ccc(C)c(C)c3)o2)c1 | i
Cc1[nH]c2ccccc2c1C(Nc1ccccn1)c1cccc([N+](=O)[O-])c1 (stereo unspecified) | 25!
CC(C)(CCOC(=O)c1ccc([N+](=O)[O-])o1)Nc1ccc(C(F)(F)F)cc1[N+](=O)[O-] | 40
FC(F)(F)c1cc(-c2ccc(Cl)cc2)nc2cc(-c3ccccc3)nn12 | i
COc1ccc(N2CCN(Cc3cc(=O)oc4c3ccc3ccccc34)CC2)cc1 | i
N#Cc1cc2ccccc2oc1=O | i
O=C(NC(=O)N1CCN(c2ccc(F)cc2)CC1)c1ccccc1 | i
COc1ccccc1NC(=O)C1=C(C)Nc2nc(-c3ccccc3Cl)nn2C1c1ccc(O)cc1 (stereo unspecified) | i
CCOC(=O)c1ccc(NC(=O)CCc2c(C)[nH]c(=O)[nH]c2=O)cc1 | i
CC(C)c1nnc(C2CCN(C(=O)Cc3ccc(Cl)cc3)CC2)o1 | i
COC(=O)c1ccc2c(c1)C(=O)/C(=C/c1ccccc1F)O2 | 14
CCOC(=O)N1CCc2c(sc(NC(=O)c3cccc(C)c3)c2C(N)=O)C1 | i
O=C(COC(=O)c1cccc([N+](=O)[O-])c1)c1ccc(NC(=O)c2ccccc2)cc1 | i
Cc1ccc(-n2ncc(C#N)c2N)c(C)c1 | i
CCOC(=O)c1ccc(N=Cc2cc(Cl)cc(Cl)c2O)cc1 | 24
CC(=O)c1cccc(NC(=O)c2csc3nc(-c4ccc(F)cc4)cn23)c1 | i
CCN(CC)CCN(C(=O)c1ccc(S(=O)(=O)N(CC)c2ccccc2)cc1)c1nc2ccc(C)cc2s1 | i
Cc1cccc2c1Oc1nc(-c3ccccc3)nc(SCC(=O)Nc3ccc4c(c3)OCCO4)c1C2 | i
COc1ccc(CCNC(=O)NNC(=O)c2cccn(Cc3cccc(F)c3)c2=O)cc1 | i
CCOC(=O)c1[nH]c2c(c1C)C(=O)CCC2 | i
Cc1ccccc1C(=O)Nc1ccc(-c2ccc(N3CCCC3)nn2)cc1 | i
N#CCCSc1ccccc1N=Cc1cc(Cl)cc(Cl)c1O | 33
O=c1[nH]c(=S)c2c(n1Cc1cccs1)CCC2 | i
Nc1ncnc(N)c1[N+](=O)[O-] | i
SMILES | RMI-FANCM inh
CCN(c1ccccc1)S(=O)(=O)c1ccc(C(=O)N(CCCN(C)C)c2nc3cc4c(cc3s2)OCO4)cc1 | i
C=CC(=O)Oc1ccc(N2C(=O)c3cccc([N+](=O)[O-])c3C2=O)cc1 | i
COc1ccccc1CNC(=O)Cc1csc(NC(=O)c2ccc(=O)[nH]c2)n1 | i
CSc1ccccc1NC(=O)c1cc2nc(C)ccc2o1 | i
O=C(c1cccc([N+](=O)[O-])c1)N(Cc1cccnc1)c1nc2ccc(Cl)cc2s1 | i
CCOC(=O)Cn1c(=O)c2c(nc3n(-c4ccc(C)c(Cl)c4)c(C)c(C)n23)n(C)c1=O | i

Screens deposited in PubChem by Small Molecule Screening Facility, UW Madison.
